Screening results: PubChem BioAssay, National Center for Advancing Translational Sciences (NCATS)
BAZ2B block: qHTS Assay for Inhibitors of BAZ2B. Potency, µM (series often up to 114 µM), for the others: at the highest dose activity change, negative = inhibition, most hits filed as inhibitors. Bromodomain adjacent to zinc finger domain protein 2B (Homo sapiens), Q9UIF8. 360,000 tested, 4.4% active. AlphaScreen BAZ2B-H3K14Ac peptide displacement; further: on the % scale 0 is the no-effect control and ±100 the full control effect; nearly all actives have a fitted effect of over 60% in size
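Multi-concentration screen (max 110 uM) measuring displacement of acetylated histone H3 peptide from BAZ2B by AlphaScreen, using 50 nM protein, 50 nM peptide and 10 ug/mL streptavidin donor plus Ni-chelate acceptor beads.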
JMJD2A Tudor: qHTS Assay for Inhibitors of JMJD2A-Tudor Domain. 390,000 tested, 4.4% active. AlphaScreen JMJD2A-Tudor / H3K4me3 peptide binding. Lysine-specific demethylase 4A (Homo sapiens), O75164. AID 504339, 2011. Potency, µM (series often up to 114 µM), inactives show at the top dose activity change, negative = inhibition, most hits filed as inhibitors; further: on the % scale 0 is the no-effect control and ±100 the full control effect; nearly all actives have a fitted effect of over 50% in size
HP1b chromo inh: HTS for Inhibitors of HP1-beta Chromodomain Interactions with Methylated Histone Tails | Chromobox protein homolog 1 (Homo sapiens), P83916 | AlphaScreen HP1-beta / biotin-H3K9me3 peptide binding | Potency, µM (titrated, usually from 114 µM), for inactives: top-dose activity change, negative = inhibition, most hits filed as inhibitors | 390,000 tested, 0.56% active; further: nearly all actives have a fitted effect of over 70% in size
Target sequence (P83916 whole entry, looked up): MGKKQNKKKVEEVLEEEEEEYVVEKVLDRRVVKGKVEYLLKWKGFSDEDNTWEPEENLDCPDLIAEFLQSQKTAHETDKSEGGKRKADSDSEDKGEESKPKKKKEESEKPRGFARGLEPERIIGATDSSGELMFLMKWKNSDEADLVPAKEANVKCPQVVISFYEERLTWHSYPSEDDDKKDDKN
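HP1-beta protein (50 nM final) preincubated 30 min at room temperature with biotinylated H3(1-18)K9me3 peptide (50 nM) in PBS pH 7.4, 0.01% Tween-20, then compound added for 30 min. AlphaScreen streptavidin donor/nickel chelate acceptor beads (10 ug/mL final), 30 min dark, luminescence read.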
G9a inh: qHTS Assay for Inhibitors of Histone Lysine Methyltransferase G9a; Histone-lysine N-methyltransferase EHMT2 (Homo sapiens), Q96KQ7; Potency, µM (doses to about 102 µM), for inactives: at the highest dose activity, negative = inhibition, most hits filed as inhibitors; G9a H3K9 monomethylation, AlphaScreen, 2 h; 350,000 tested, 8.8% active; further: on the % scale 0 is the no-effect control and ±100 the full control effect; nearly all actives have a fitted effect of over 75% in size
Target sequence (Q96KQ7 913-1193 limits assumed): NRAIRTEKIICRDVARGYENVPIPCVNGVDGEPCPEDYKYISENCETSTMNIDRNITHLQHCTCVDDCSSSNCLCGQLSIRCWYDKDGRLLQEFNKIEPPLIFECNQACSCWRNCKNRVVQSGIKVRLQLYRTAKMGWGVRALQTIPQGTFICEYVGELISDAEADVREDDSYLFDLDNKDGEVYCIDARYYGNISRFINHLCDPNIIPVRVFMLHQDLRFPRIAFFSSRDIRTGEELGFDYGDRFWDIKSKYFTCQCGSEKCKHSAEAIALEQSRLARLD
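Signal arises when biotinylated H3K9 peptide, once monomethylated, bridges streptavidin donor and antibody-captured acceptor beads. Enzyme at 20 nM was preincubated 15 min with test compounds; peptide 500 nM and SAM 20 uM then reacted for 2 h.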
Sfp inh: qHTS Assay for Inhibitors of Bacillus subtilis Sfp phosphopantetheinyl transferase (PPTase). Biochemical Sfp PPTase activity, qHTS. Potency, µM, without a hit: largest response in the series, negative = inhibition, usual class: inhibitors. 310,000 tested, 3.5% active;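 further: the enzyme is Sfp with the accession as filed and its product quenches rhodamine fluorescence; 0% = enzyme reaction without inhibitor and -100% = no enzyme wells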
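Sfp 15 nM + cpd, 15 min RT; start w/ rhodamine-CoA 5 uM, BHQ-2-YbbR 12.5 uM (final); 50 mM Hepes pH 7.6, 10 mM MgCl2, 0.01% NP-40, 0.01% BSA; read 525/598 nm at 0 and 30 min.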
Numbers without * were called inactive; ? = inconclusive; . = not tested or not shown; [ ] = remark or other dose. A selection: hits, their analogues and other compounds. The true share with any hit is near 12%. The call rests on the fitted dose curve; in most records, active means well fitted curve in the direction sought with a large enough effect; inconclusive means small, poorly fitted or top-dose-only effect, or another doubt; inactive means no such curve, though single readings can be large; an effect the other way counts as inactive or inconclusive. Potency means the concentration at half of the fitted maximal effect.

SMILES | BAZ2B block | JMJD2A Tudor | HP1b chromo inh | G9a inh | Sfp inh
CCOc1ccc(C2c3c(oc4cc(C)c(C)cc4c3=O)C(=O)N2CCCN2CCOCC2)cc1 (configuration not stated) | 8.8% | -14.8% | 45.4% | 28.2µM* | 50.1µM*
COC(=O)COc1ccc(S(=O)(=O)NCc2ccccn2)cc1 | -4.5% | -7.5% | 0.0% | . | 2.4%
COc1cc(N=c2ssnc2Cl)c(OC)cc1Cl | 28.2µM* | 25.1µM* | 11.2µM* | 1.12µM* | 10µM*
COc1cccc(S(=O)(=O)N2CCN(S(=O)(=O)c3ccc4c(c3)OCCO4)CC2)c1 | . | -15.1% | . | . | .
CC1CCN(S(=O)(=O)c2ccc3nc(N4CCN(c5ccccc5)CC4)ccc3c2)CC1 | -0.3% | -0.3% | 39.5% | 21.2% | 9.3%
O=C(NCc1ccco1)c1ccc(-c2ccccc2Cl)o1 | ? | -16.2% | -5.3% | 56.2µM* | -14.0%
CCOC(=O)c1c(NC(=O)C[n+]2ccc(Cc3ccccc3)cc2)sc(C)c1C | -27.2% | -24.3% | 0.6% | 44.7µM* | 25.1µM*
N#CC1=C(SCC(=O)c2ccccc2)NC2=C(C(=O)CCC2)C1c1ccco1 (configuration not stated) | ? | ? | -1.7% | ? | 31.6µM*
CC(NNC(=O)c1ccccc1)c1ccccc1 (configuration not stated) | . | . | . | 3.7%[12.7 µM] | 31.2%
Cc1cc(NS(=O)(=O)c2ccc(NC(=O)Cc3cccs3)cc2)no1 | -2.2% | -15.5% | 27.5% | 3.6%[12.7 µM] | 18.0%
COC(=O)c1ccc(Cn2c(SCc3cccc(C)c3)nc3ccncc32)cc1 | 17.3% | -19.3% | 76.0% | ? | .
COc1ccc(CNC(=O)CCSc2nc(-c3ccc4c(c3)OCO4)cc(C(F)(F)F)n2)cc1 | 57.8% | -7.3% | 43.2% | 9.6%[59 µM] | 79.4µM*
O=C(O)Cn1c(-c2cscn2)nc2ccccc21 | ? | 15.8µM* | -4.8% | 44.7µM* | -14.2%
COc1ccc(OCC(=O)NC2CC(=O)N(c3ccc4c(c3)OCCO4)C2)cc1 (configuration not stated) | 0.2% | -1.3% | 26.1% | 8.0%[59 µM] | .
COC(=O)NC(c1cccc(C)c1)C(C(C)=O)C(=O)OC (configuration not stated) | . | . | . | . | 9.2%
O=C(O)C1C2C=CC(C2)C1C(=O)Nc1cccc(F)c1 (configuration not stated) | -5.6% | 1.5% | 32.0% | -27.9%[59 µM] | 8.7%
COc1cccc(N2CC(NC(=O)c3cccs3)CC2=O)c1 (configuration not stated) | -23.0% | 3.2% | -9.1% | 1.9%[59 µM] | .
COc1ccc(N2CCN(c3oc(/C=C/c4ccccc4OC)nc3C#N)CC2)cc1 | 3.16µM* | ? | ? | ? | .
C/C(=N\Nc1ccc(Cl)c(C(=O)O)c1)c1ccc(N2CCOCC2)cc1 | -11.2% | -27.9% | -13.1% | 39.8µM* | -3.4%
O=C(Cc1cccs1)OCC(=O)c1ccco1 | ? | 79.4µM* | ? | 50.1µM* | -19.1%
Cc1ccc(C2(O)CN(c3ccccc3C)C3=[N+]2CCS3)cc1 (configuration not stated) | -9.0% | -20.1% | 33.5% | 31.6µM* | -17.7%
O=C(O)c1cccc(NC(=O)C2C3C=CC(C3)C2C(=O)O)c1 (configuration not stated) | 1.8% | -26.4% | 34.3% | 50.1µM* | -10.4%
CC(=O)Nc1ccc(OCC(O)Cn2nc(C)c(C)c2C)cc1 (configuration not stated) | 0.3% | 3.8% | 8.4% | -12.9%[2.33 µM] | 15.7%
Cc1oc(/N=C/c2ccccc2O)c(C#N)c1C | 11.6% | -12.7% | 29.8% | -124.1% | -27.1%
O=C(Nc1ccc(SC(F)F)cc1)c1cc(-c2ccc3c(c2)OCCO3)on1 | -9.3% | -11.6% | 5.3% | 0.5%[59 µM] | .
CC(=O)c1cccc(NC(=S)NC(=O)Cc2ccccc2)c1 | ? | -3.4% | 54.0% | 22.4µM* | 14.9%
